PubChem BioAssay AID1332 (Southern Research Institute, 2008)
≈ marks a conversion by molar mass, not a printed value. Out of some 1,100 compounds screened, about 170 (15%) were called active. The rule behind the calls is not given here. These entries were drawn from the full list.

test: Confirmatory growth inhibition assay, mycobacterium tuberculosis h37rv, with cytotoxicity (AID 1332);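 for CC50: Vero cells exposed to compounds for 72 hours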;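 for IC50: bacteria incubated 7 days before adding Alamar blue readout reagent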; settings: M. tuberculosis H37Rv growth inhibition; CC50: measured here: Vero cell cytotoxicity; IC50: measured here: IC50 H37Rv replicates

| SMILES | IC50 | outcome | CC50 |
| --- | --- | --- | --- |
| CN1CCC(=C2c3ccccc3C=Cc3ccccc32)CC1 | > 18.3 µg/mL | active | > 6 µg/mL |
| Cn1nnnc1SCC1=C(C(=O)O)N2C(=O)[C@@H](NC(=O)[C@H](O)c3ccccc3)[C@H]2SC1 | > 20 µg/mL | inactive |  |
| Cn1cnc([N+](=O)[O-])c1Sc1ncnc2nc[nH]c12 | 13.1 µg/mL (≈ 47.2 µM) | active | > 6 µg/mL |
| Cc1[nH]ccc2c1[nH]c1cc(=O)ccc12 | > 20 µg/mL | inactive | > 6 µg/mL |
| COc1ccc(C(=O)c2ccccc2O)c(O)c1 | > 20 µg/mL | inactive |  |
| CC(C)(Sc1cc(C(C)(C)C)c(O)c(C(C)(C)C)c1)Sc1cc(C(C)(C)C)c(O)c(C(C)(C)C)c1 | > 20 µg/mL | inactive |  |
| COC(=O)[C@H]1[C@H]2C[C@@H]3c4[nH]c5cc(OC)ccc5c4CCN3C[C@H]2C[C@@H](OC(=O)/C=C/c2cc(OC)c(OC)c(OC)c2)[C@@H]1OC | 4.23 µg/mL (≈ 6.67 µM) | active | > 6 µg/mL |
| C[C@H]1[C@H]2CC[C@H]3[C@@H]4CC=C5C[C@@H](N(C)C)CC[C@]5(C)[C@H]4CC[C@]23CN1C | > 20 µg/mL | inactive |  |
| NC(N)=NCC1COC2(CCCCC2)O1 (configuration not stated) | > 20 µg/mL | inactive |  |
| O=C(O)[C@@H]1[C@H]2C[C@H]3c4[nH]c5ccccc5c4CCN3C[C@@H]2CC[C@@H]1O | > 20 µg/mL | inactive |  |
| CCOc1ccc(Cc2nccc3cc(OCC)c(OCC)cc23)cc1OCC | > 20 µg/mL | inactive | > 6 µg/mL |
| O=C(O)CCC(=O)Nc1ccc(S(=O)(=O)Nc2nccs2)cc1 | > 20 µg/mL | inactive |  |
| CN1C[C@H](C(=O)N[C@]2(C)O[C@@]3(O)[C@@H]4CCCN4C(=O)[C@H](Cc4ccccc4)N3C2=O)CC2c3cccc4[nH]cc(c34)C[C@H]21 (some centres not stated) | > 20 µg/mL | inactive |  |
| C[C@H]1O[C@@H](OC2CC[C@]3(C=O)[C@H]4CC[C@]5(C)[C@@H](C6=CC(=O)OC6)CC[C@]5(O)[C@@H]4CC[C@]3(O)C2)C[C@H](O)[C@@H]1O (some centres not stated) | > 20 µg/mL | inactive | 2.54 µg/mL (≈ 4.75 µM) |
| O=C1C(CCS(=O)c2ccccc2)C(=O)N(c2ccccc2)N1c1ccccc1 (configuration not stated) | > 20 µg/mL | inactive |  |
| CCCOc1cc(N)ccc1C(=O)OCCN(CC)CC | > 20 µg/mL | inactive |  |
| CC1(C)S[C@@H]2[C@H](NC(=O)C(C(=O)O)c3ccsc3)C(=O)N2[C@H]1C(=O)O (some centres not stated) | > 20 µg/mL | inactive |  |
| CC[C@H]1OC(=O)[C@H](C)[C@@H](O[C@H]2C[C@@](C)(OC)[C@@H](O)[C@H](C)O2)[C@H](C)[C@@H](O[C@@H]2O[C@H](C)C[C@H](N(C)C)[C@H]2O)[C@](C)(O)C[C@@H](C)[C@@H]2N[C@@H](COCCOC)O[C@H]([C@H]2C)[C@]1(C)O | 1.33 µg/mL (≈ 1.59 µM) | active |  |
| C[N+]1(C)CCC[C@H]1C(=O)[O-] | > 20 µg/mL | inactive |  |
| C[N+](C)(CCOc1ccccc1)Cc1ccccc1 | > 20 µg/mL | inactive |  |
| CCCNC(C)C(=O)Nc1c(C)csc1C(=O)OC (configuration not stated) | > 20 µg/mL | inactive |  |
| COc1ncnc(NS(=O)(=O)c2ccc(N)cc2)c1OC | > 20 µg/mL | inactive |  |

| SMILES | IC50 | outcome | CC50 |
| --- | --- | --- | --- |
| CC(=O)[C@H]1CC[C@H]2[C@@H]3C=CC4=CC(=O)CC[C@@]4(C)[C@@H]3CC[C@]12C | > 20 µg/mL | inactive |  |
| COc1ccc([C@@H]2CC(=O)c3c(O)cc(O)cc3O2)cc1O | > 20 µg/mL | inactive |  |
| CCC(=O)OC1(C(=O)CCl)[C@@H](C)C[C@H]2[C@@H]3CCC4=CC(=O)C=C[C@]4(C)[C@@]3(F)[C@@H](O)C[C@@]21C (some centres not stated) | > 20 µg/mL | inactive |  |
| CCOC(=O)Oc1c(OC)cc(C(=O)O[C@@H]2C[C@@H]3CN4CCc5c([nH]c6cc(OC)ccc56)[C@H]4C[C@@H]3[C@H](C(=O)OC)[C@H]2OC)cc1OC | 7.94 µg/mL (≈ 11.9 µM) | active |  |
| CCn1cc(C(=O)O)c(=O)c2cnc(N3CCCC3)nc21 | > 20 µg/mL | inactive |  |
| CN1CCC(=C2c3ccccc3Sc3ccccc32)CC1 | 18 µg/mL (≈ 61.5 µM) | active |  |
| CN(C)CCOC(c1ccccc1)c1ccccc1 | > 20 µg/mL | inactive |  |
| O=S(=O)(O)c1cc(O)ccc1O | > 20 µg/mL | inactive |  |
| CCC(=O)O[C@@H]1CC(=O)O[C@H](C)C/C=C/C=C/[C@@H](O)[C@H](C)C[C@H](CC=O)[C@H](O[C@@H]2O[C@H](C)[C@@H](O[C@H]3C[C@@](C)(O)[C@@H](OC(=O)CC)[C@H](C)O3)[C@H](N(C)C)[C@H]2O)[C@H]1OC | > 20 µg/mL | inactive |  |
| CN(C)CCCOc1nn(Cc2ccccc2)c2ccccc12 | > 20 µg/mL | inactive |  |
| C=C(C)[C@@H]1C2C(=O)O[C@H]1[C@H]1OC(=O)[C@@]34OC3C[C@]2(O)[C@@]14C (some centres not stated) | > 20 µg/mL | inactive |  |
| CC(=O)Nc1cc2ccccc2oc1=O | > 20 µg/mL | inactive |  |
| COC(=O)[C@H]1[C@H]2C[C@@H]3c4[nH]c5cc(OC)ccc5c4CCN3C[C@H]2C[C@@H](OC(=O)c2cc(OC)c(OC)c(OC)c2)[C@@H]1OC | 2.32 µg/mL (≈ 3.81 µM) | active |  |
| NC[C@H]1O[C@H](OC2[C@@H](N)C[C@@H](N)[C@H](O)[C@H]2O[C@@H]2O[C@H](CO)[C@@H](O)[C@H]2O)[C@H](N)[C@@H](O)[C@@H]1O (some centres not stated) | > 20 µg/mL | inactive |  |
| CN(C)[C@@H]1C(=O)C(C(N)=O)=C(O)[C@@]2(O)C(=O)C3=C(O)c4c(O)cccc4[C@@](C)(O)[C@H]3[C@H](O)[C@@H]12 | > 20 µg/mL | inactive |  |
| CC[C@H]1OC(=O)[C@H](C)[C@@H](O[C@H]2C[C@@](C)(OC)[C@@H](O)[C@H](C)O2)[C@H](C)[C@@H](O[C@@H]2O[C@H](C)C[C@H](N(C)C)[C@H]2O)[C@](C)(O)C[C@@H](C)C(=O)[C@H](C)[C@@H](O)[C@]1(C)O | 1.7 µg/mL (≈ 2.32 µM) | active |  |
| CC1(C)S[C@@H]2[C@H](NC(=O)[C@H](N)c3ccccc3)C(=O)N2[C@H]1C(=O)O | > 20 µg/mL | inactive |  |
| CN(C)[C@@H]1C(=O)C(C(=O)NCN2CCCC2)=C(O)[C@@]2(O)C(=O)C3=C(O)c4c(O)cccc4[C@@](C)(O)C3CC12 (some centres not stated) | > 20 µg/mL | inactive |  |
| CCC(=O)OCC(=O)C1(OC(=O)CC)[C@H](C)C[C@H]2[C@H]3[C@H]([C@@H](O)C[C@@]21C)[C@@]1(C)C=CC(=O)C=C1C[C@H]3Cl (some centres not stated) | > 20 µg/mL | inactive |  |
| CO[C@H]1C=C2CCN(C)[C@H]2C2c3cc4c(cc3C(=O)O[C@@H]21)OCO4 (some centres not stated) | > 20 µg/mL | inactive |  |
| CCCC(=O)Nc1ccc(OCC(O)CNC(C)C)c(C(C)=O)c1 (configuration not stated) | > 20 µg/mL | inactive |  |
